Source: PubChem BioAssay
Pf Dd2 growth – inhibitors of Plasmodium falciparum Dd2 growth. P. falciparum Dd2 growth, SYBR Green, 72 h; hits give low values. AID 1159554. 94,000 tested, 2.3% active. activity change, % at 10 µM; in the data active means activity change below about -80%; inconclusive means no clear call, values can overlap the other calls
C diff growth – inhibitors of Clostridium difficile growth; 86,000 tested, 0.25% active; Clostridium difficile clinical isolate growth, OD600, 24 h; hits give low values; growth activity, negative = inhibition, % at 16 µg/mL (by protocol);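 active means mean growth activity at or below -80% and every replicate also at or below -80%; inconclusive means mean at or below -80% but some replicate above -80%; inactive means mean growth activity above -80%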
T cruzi growth – blocks T. cruzi growth in NIH3T3 culture; AID 624255; inhibition, % at 8.34 µM; T. cruzi beta-gal in NIH3T3, GalScreen luminescence, 90 h; 77,000 tested, 5.9% active;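 active means mean inhibition above about 93%, with at least 55% of replicates each passing it, limit read from the data, passing the limit was not always enough; inconclusive means only one of those two conditions holds; inactive means neither condition holds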
Large screens that a line does not name were inactive. Compounds with a hit are over-represented: about 6.7% of the library has one in this group of screens.

C[C@H]1CN([C@@H](C)CO)C(=O)c2cccc(NC(=O)c3nc4ccccc4s3)c2O[C@@H]1CN(C)Cc1ccccc1	none
C/C=C/c1ccc([C@@H]2[C@@H](CO)N[C@@H]2CN(C)S(=O)(=O)c2ccccc2)cc1	none
C[C@@H]1CN([C@@H](C)CO)C(=O)c2cc(C#CC3CC3)cnc2O[C@H]1CN(C)Cc1ccccc1C(=O)O	none
N#C[C@@H]1[C@H](c2ccccc2/C=C/c2ccccc2)[C@H](CO)N1S(=O)(=O)c1ccc(F)cc1	Pf Dd2 growth -90.8 (no result: T cruzi growth)
C[C@H]1CN([C@@H](C)CO)S(=O)(=O)c2ccc(C#Cc3ccccc3F)cc2O[C@H]1CN(C)CC1CCOCC1	none (no result: T cruzi growth)
Cc1noc(C)c1S(=O)(=O)Nc1ccc2c(c1)C(=O)N([C@@H](C)CO)C[C@@H](C)[C@@H](CN(C)Cc1ccncc1)OCCCC[C@@H](C)O2	none
COc1cccc(S(=O)(=O)N(C)C[C@@H]2Oc3ncc(C#Cc4ccc(OC)c(OC)c4)cc3C(=O)N([C@H](C)CO)C[C@@H]2C)c1	Pf Dd2 growth -91.8
COc1ccccc1-c1ccc(C2[C@@H]3CN(Cc4nccs4)C[C@H]2N3)cc1 (stereo partly specified)	none (no result: T cruzi growth)
C[C@@H]1CN([C@H](C)CO)C(=O)Cc2cc(NC(=O)Nc3ccc(C(F)(F)F)cc3)ccc2O[C@@H]1CN(C)C(=O)Nc1cccc2ccccc12	none
C[C@H]1CN([C@@H](C)CO)C(=O)c2cccc(NC(=O)c3cnccn3)c2O[C@@H]1CN(C)Cc1ccc(C(=O)O)cc1	none
Cc1ccccc1-c1ccc([C@@H]2[C@@H](CO)N3CCCCN(C(=O)Nc4ccc(F)cc4)C[C@H]23)cc1	none
Cc1cc(C(=O)Nc2cccc3c2O[C@@H](CN(C)Cc2ccc(C(=O)O)cc2)[C@@H](C)CN([C@H](C)CO)C3=O)n(C)n1	none (no result: T cruzi growth)
C[C@@H]1CCCCO[C@H](CN(C)S(=O)(=O)c2ccc(Cl)cc2)[C@H](C)CN([C@H](C)CO)C(=O)c2cc(NS(=O)(=O)c3ccc(F)cc3)ccc2O1	none
O=C(C[C@@H]1CC[C@H]2[C@@H](COC[C@H](O)CN2C(=O)Nc2cccc(Cl)c2)O1)N1CCCCC1	none
CCCNC(=O)Nc1ccc2c(c1)C(=O)N(C)[C@@H]1CC[C@H](CC(=O)NCC3CCCCC3)O[C@H]1CO2	none
COc1ccc(-c2ccccc2[C@H]2[C@@H](C#N)N(C(=O)C3CCCC3)[C@H]2CO)cc1	Pf Dd2 growth -98.5 (no result: T cruzi growth)
C[C@@H]1CN([C@H](C)CO)C(=O)c2cc(NC(=O)NC3CCCCC3)ccc2O[C@@H](C)CCCCO[C@@H]1CN(C)C(=O)C1CCCCC1	none
C[C@H]1CN([C@@H](C)CO)C(=O)c2cc(C#CCc3ccccc3)cnc2O[C@@H]1CN(C)C(=O)C1CCOCC1	none (no result: T cruzi growth)
C[C@@H]1CN([C@H](C)CO)C(=O)c2cc(NS(=O)(=O)c3ccc(Cl)cc3)ccc2O[C@H]1CN(C)Cc1ccc(C(F)(F)F)cc1	none
C/C=C/c1ccc([C@H]2[C@@H](CO)N(S(C)(=O)=O)[C@H]2CNC(C)C)cc1	none (no result: T cruzi growth)
COc1cccc(-c2ccc([C@@H]3[C@H](CO)N4CCCCN(Cc5cncnc5)C[C@@H]34)cc2)c1	none
C/C=C/c1ccc([C@@H]2[C@@H](CO)N(c3nc(CC)cs3)[C@@H]2CNC(C)C)cc1	none
C[C@H](CO)N1C[C@H](C)[C@H](CN(C)C(=O)Nc2cccc3ccccc23)Oc2ccc(NC(=O)Nc3cccc4ccccc34)cc2CC1=O	none
COc1ccccc1-c1ccc2c(c1)O[C@@H](CN(C)C(C)=O)[C@@H](C)CN([C@H](C)CO)S2(=O)=O	none
CC(C)NC(=O)N1[C@H](C#N)[C@H](c2ccc(C#CC3CCCC3)cc2)[C@@H]1CO	Pf Dd2 growth -88 (no result: T cruzi growth)
CN(C)c1ccc2c(c1)[C@@H]1C[C@@H](CC(=O)NCc3ccc(Oc4ccccc4)cc3)O[C@@H](CO)[C@@H]1O2	Pf Dd2 growth inconclusive, T cruzi growth 127
COc1ccc(CN(C)C[C@@H]2OCCCC[C@@H](C)Oc3ccc(NC(=O)Cc4ccccc4)cc3C(=O)N([C@H](C)CO)C[C@H]2C)cc1	none
C[C@H](CO)N1C[C@H](C)[C@@H](CN(C)Cc2ccncc2)Oc2cc(-c3ccccc3)ccc2S1(=O)=O	none (no result: C diff growth)
Cc1ccccc1-c1ccc([C@@H]2[C@H](CO)N3CCCCN(C(=O)Nc4cccc(F)c4)C[C@@H]23)cc1	C diff growth -96
C[C@H]1CN([C@@H](C)CO)C(=O)c2cccc(NS(=O)(=O)c3ccccc3)c2O[C@H]1CN(C)Cc1ccc(C(=O)Nc2ccccc2N)cc1	Pf Dd2 growth -88.2 (no result: T cruzi growth)
COc1ccc(-c2ccccc2[C@@H]2[C@H](C#N)N(C(=O)C3CCCC3)[C@H]2CO)cc1	none (no result: T cruzi growth)
COc1ccc(NC(=O)N(C)C[C@H]2OCc3ccccc3-c3c(n(C)c4ccccc34)C(=O)N([C@H](C)CO)C[C@@H]2C)c(OC)c1	Pf Dd2 growth -86.4
Cc1noc(C)c1S(=O)(=O)N(C)C[C@H]1OCCCC[C@@H](C)Oc2ccc(NC(=O)CCCCCC(=O)Nc3ccccc3N)cc2C(=O)N([C@@H](C)CO)C[C@@H]1C	Pf Dd2 growth -81
C/C=C/c1ccc([C@@H]2[C@H](CO)N3CCCCN(C(=O)Nc4ccccc4F)C[C@@H]23)cc1	none
C[C@@H]1CCCCO[C@@H](CN(C)CC2CCCCC2)[C@@H](C)CN([C@@H](C)CO)C(=O)c2cc(NS(=O)(=O)c3ccc(Cl)cc3)ccc2O1	none
COc1ccc(C#Cc2ccc([C@@H]3[C@H](CO)N4CCCCN(Cc5ccccc5F)C[C@@H]34)cc2)cc1	Pf Dd2 growth -82.3, C diff growth -96.6
COc1ccc(-c2ccc([C@@H]3[C@@H](CO)N4C(=O)CN(C(=O)C5CCCC5)C[C@@H]34)cc2)cc1	Pf Dd2 growth -86 (no result: T cruzi growth)
O=C(Nc1ccc2c(c1)OCO2)N[C@@H]1CC[C@H](CCNC(=O)C2CCCC2)O[C@H]1CO	none (no result: T cruzi growth)
C[C@@H]1CN([C@@H](C)CO)S(=O)(=O)c2ccc(/C=C/c3ccccc3)cc2O[C@@H]1CN(C)C(=O)c1ccccc1	T cruzi growth 127
Cc1cccc(S(=O)(=O)N(C)C[C@H]2OCc3ccccc3-c3c(n(C)c4ccccc34)C(=O)N([C@H](C)CO)C[C@H]2C)c1	Pf Dd2 growth -83.6 (no result: C diff growth)
COc1ccc(S(=O)(=O)N(C)C[C@@H]2Oc3c(NC(=O)Nc4cccc5ccccc45)cccc3C(=O)N([C@H](C)CO)C[C@H]2C)cc1	none
C[C@H](CO)N1C[C@H](C)[C@@H](CN(C)CC2CCCCC2)Oc2c(NC(=O)CCCCCC(=O)Nc3ccccc3N)cccc2C1=O	Pf Dd2 growth -88 (no result: T cruzi growth)
O=C(Nc1ccccc1F)N[C@H]1CC[C@@H](CC(=O)N2CCCCC2)O[C@@H]1CO	none (no result: C diff growth)
CN(C)C(=O)c1cccc(-c2ccc([C@@H]3[C@H]4CN(C(=O)C5CCCC5)CCCCN4[C@H]3CO)cc2)c1	none
C[C@@H]1CN([C@H](C)CO)C(=O)c2cccc(NS(=O)(=O)c3ccc(F)cc3)c2O[C@H]1CN(C)Cc1ccc(C(=O)Nc2ccccc2N)cc1	none (no result: T cruzi growth)
C[C@@H]1CCCCO[C@@H](CN(C)C(=O)Nc2ccc(C(F)(F)F)cc2)[C@H](C)CN([C@@H](C)CO)C(=O)c2cc(NS(=O)(=O)c3ccc(F)cc3)ccc2O1	none
C[C@H](CO)N1C[C@H](C)[C@@H](CN(C)Cc2ccccc2)Oc2c(NC(=O)c3ccc(-c4nccs4)cc3)cccc2C1=O	none
